Results: PubChem BioAssay (Tox21)
Records with an inconclusive call do not appear. A number with no mark means an inactive call. Active and inactive are the calls of the source. Calls come from the whole dose curve; as a rule, active = well fitted inhibition curve with a large enough effect in the repeat runs; inconclusive = weak or mixed curves; inactive = no such curve, though single readings can be large or run the other way.
% is set by controls: 0 for no effect and ±100 for the full control effect; potency is the fitted concentration of half-maximal effect.

Each molecule was assayed against Cytochrome P450 2C19 (Homo sapiens) (UniProt P33261) (assay: Cytochrome P450 Family 2 Subfamily C Member 19 (CYP2C19) small molecule antagonists: luciferase reporter qHTS assay (AID 1671197; note: nearly all actives have a fitted effect of over 65% in size)). Conditions: P450-Glo CYP2C19 enzyme, luciferin luminescence, 1 h; series mostly up to 115 µM; activity change, negative = inhibition: at the top concentration.
Sequence of Cytochrome P450 2C19 (Homo sapiens) (P33261 whole entry, looked up): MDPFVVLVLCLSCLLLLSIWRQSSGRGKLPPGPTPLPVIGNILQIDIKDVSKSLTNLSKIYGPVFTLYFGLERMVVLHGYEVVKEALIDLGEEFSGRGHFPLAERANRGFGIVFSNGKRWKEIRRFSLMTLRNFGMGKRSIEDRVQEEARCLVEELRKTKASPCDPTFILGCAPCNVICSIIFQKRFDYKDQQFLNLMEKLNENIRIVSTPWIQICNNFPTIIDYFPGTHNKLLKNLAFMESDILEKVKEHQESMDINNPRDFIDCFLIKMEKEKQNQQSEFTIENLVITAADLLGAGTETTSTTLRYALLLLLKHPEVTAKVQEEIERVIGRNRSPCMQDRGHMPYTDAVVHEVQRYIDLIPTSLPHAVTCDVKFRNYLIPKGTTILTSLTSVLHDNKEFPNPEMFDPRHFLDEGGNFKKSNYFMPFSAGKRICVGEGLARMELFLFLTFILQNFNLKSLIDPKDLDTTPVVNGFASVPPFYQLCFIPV
Source text: National Center for Advancing Translational Sciences [NCATS]
U.S. Environmental Protection Agency [EPA]
National Institutes of Environmental Health Sciences [NIEHS]
National Toxicology Program [NTP]
U.S. Food and Drug Administration [FDA]
Cytochrome P450 (CYP) enzymes are membrane-bound hemeproteins that play a key role in metabolism of drugs and xenobiotics. Evaluation of the effect of chemicals on CYP isozymes is useful to minimize the adverse drug reactions and toxicities in drug development process. Tox21 chemicals were tested for their effect on CYP enzyme activities by using P450-Glo (TM) screening systems (Promega Corporation, Madison, WI). These systems provide a luminescent method containing proluciferin substrates and are converted to luciferin products by CYP isozymes. The luciferin products formed are detected with a luciferin detection reagent, and the amount of light produced is proportional to CYP activity. P450-Glo (TM) CYP2C19 screening system (Catalog. No. V9880) was used to detect the compounds that interfere in CYP2C19 activity. The positive control compound used for CYP2C19 assay is ketoconazole (Sigma-Aldrich, St. Louis, MO).
Tox21 Assay Protocol Summary:
Two ul of enzyme-substrate mix was dispensed into medium binding white/solid 1536-well plates (Greiner Bio-One North America Inc., Monroe, NC) using a BioRaptr Flying Reagent Dispenser (FRD, Beckman Coulter, Brea, CA). Compounds dissolved in DMSO and positive control (ketoconazole) were transferred to the assay plates at 23 nl using a Pintool station (Wako, San Diego, CA). The assay plates were incubated at room temperature for 10 min. Then 2 ul of NADPH regeneration solution was added to each well of the assay plates using an FRD and incubated at 37C for 1 h. The reaction was stopped by adding 4 ul of detection reagent using an FRD and after 20 min incubation at room temperature the luminescence signal was measured using a ViewLux plate reader (Perkin Elmer, Shelton, CT). Data were expressed as relative luminescence units.
For O=S(=O)(O)C(F)(F)C(F)(F)C(F)(F)C(F)(F)F, the Potency was 33.6 µM (active). With CC1(C)CCC(Cc2ccc(Cl)cc2)C1(O)Cn1cncn1 (stereo not given) the Potency was 0.126 µM (active). With CC(Cl)Cl the “activity change, negative = inhibition” value was 0.869%. Clc1ccc(C2(Cn3cncn3)CC(Br)CO2)c(Cl)c1 (stereo not given) was tested, and the Potency was 0.177 µM (active). In the case of CC(=O)C(C)(C)C, the “activity change, negative = inhibition” value is reported as -12.4%. For CO[C@@H]1[C@H](OC(=O)NC(=O)CCl)CC[C@]2(CO2)[C@H]1[C@@]1(C)O[C@@H]1CC=C(C)C, the Potency was 21.8 µM (active). For Clc1cccc2ccccc12, the “activity change, negative = inhibition” value was -6.47%. With C[N+](C)(C)CCCl the “activity change, negative = inhibition” value was 12.3%. In the case of CN(C)c1ccc(N(C)C)cc1, the Potency is reported as 7.99 µM (active). In the case of ClC=C(Cl)Cl, the “activity change, negative = inhibition” value is reported as -2.32%. CC(C)O.CC(C)O.OCCN(CCO)CCO.OCCN(CCO)CCO.[Ti] was tested, and the “activity change, negative = inhibition” value was -6.41%. COP(=O)(OC)O/C(=C/Cl)c1cc(Cl)c(Cl)cc1Cl was tested, and the Potency was 5.31 µM (active). With CCOP(=S)(Oc1ccc([N+](=O)[O-])cc1)c1ccccc1 (stereo not given) the Potency was 0.159 µM (active). C=CC(=O)NCNC(=O)C=C was tested, and the “activity change, negative = inhibition” value was 37.8%. With O=C(NC(=O)c1c(F)cccc1F)Nc1ccc(OC(F)(F)C(F)OC(F)(F)F)c(Cl)c1 (stereo not given) the “activity change, negative = inhibition” value was -14.6% [at 52.9 µM]. In the case of O=C(O)CC(Cl)C(=O)O (stereo not given), the “activity change, negative = inhibition” value is reported as 1.77%. In the case of O=C(OC1CCCCC1)c1ccccc1C(=O)OC1CCCCC1, the Potency is reported as 33.4 µM (active). For CC(=O)NC1CCSC1=O (stereo not given), the “activity change, negative = inhibition” value was -12% [at 52.9 µM]. For Cc1c(F)c(F)c(COC(=O)C2C(/C=C(\Cl)C(F)(F)F)C2(C)C)c(F)c1F (stereo not given), the Potency was 35.6 µM (active). With CCCC(=O)Cl the “activity change, negative = inhibition” value was -18.3%. With COC(=O)C(C)N(C(=O)Cc1ccccc1)c1c(C)cccc1C (stereo not given) the Potency was 3.56 µM (active). CCC(COC(=O)c1cc(OC)c(OC)c(OC)c1)(c1ccccc1)N(C)C (stereo not given) was tested, and the Potency was 24.5 µM (active). CO/N=C(/C(=O)OC)c1ccccc1COc1ccccc1C was tested, and the Potency was 0.633 µM (active). In the case of O=Cc1ccc(Cl)cc1Cl, the “activity change, negative = inhibition” value is reported as -17.2%. COC(=O)c1cncn1C(C)c1ccccc1 (stereo not given) was tested, and the Potency was 3.89 µM (active). N#CCC#N was tested, and the “activity change, negative = inhibition” value was -6.55%. CCOP(=S)(OCC)Oc1cc(Cl)c(Br)cc1Cl was tested, and the Potency was 0.71 µM (active). With CCBr the “activity change, negative = inhibition” value was -14.7%. With O=C(O)c1ccccc1C(=O)Nc1cccc2ccccc12 the Potency was 15.9 µM (active). In the case of Cc1ccc(N)cc1C, the Potency is reported as 28.5 µM (active). O=Cc1ccc2c(c1)OCO2 was tested, and the “activity change, negative = inhibition” value was 2.54%. CCCCCCCCCC(=O)O[C@H]1CC[C@H]2[C@@H]3CCC4=CC(=O)CC[C@@H]4[C@H]3CC[C@]12C was tested, and the Potency was 21.9 µM (active). With COC1=CC(=O)O[C@@H](CCc2ccccc2)C1 the Potency was 5.87 µM (active). For O=[N+]([O-])c1cc(C(F)(F)F)cc([N+](=O)[O-])c1Cl, the Potency was 40.1 µM (active). O=S(=O)(Cl)c1ccccc1 was tested, and the “activity change, negative = inhibition” value was 29.2%. In the case of COc1cc(CC(C)N)cc2c1OCO2 (stereo not given), the “activity change, negative = inhibition” value is reported as 4.15%. With CCOC(=O)[C@]1(c2ccccc2)Oc2ccccc2[C@@H]1N the Potency was 35.6 µM (active). O=[N+]([O-])c1ccc(F)c([N+](=O)[O-])c1 was tested, and the “activity change, negative = inhibition” value was -13%. With CCCCc1c(C)nc(NCC)nc1OS(=O)(=O)N(C)C the Potency was 79.6 µM (active). In the case of CCCN(CCCl)c1c([N+](=O)[O-])cc(C(F)(F)F)cc1[N+](=O)[O-], the Potency is reported as 17.8 µM (active).
